A selection: hits, their analogues and other compounds. The true share with any hit is near 22%.
LmPK inh: inhibitors of Leishmania mexicana pyruvate kinase; purified LmPK, Kinase-Glo ATP luminescence, 1 h; Potency, µM (titrated, usually from 57.5 µM), usual class: inhibitors; AID 1721; 0.37% of 290,000 active; Q27686
Target sequence (Q27686 whole entry, looked up): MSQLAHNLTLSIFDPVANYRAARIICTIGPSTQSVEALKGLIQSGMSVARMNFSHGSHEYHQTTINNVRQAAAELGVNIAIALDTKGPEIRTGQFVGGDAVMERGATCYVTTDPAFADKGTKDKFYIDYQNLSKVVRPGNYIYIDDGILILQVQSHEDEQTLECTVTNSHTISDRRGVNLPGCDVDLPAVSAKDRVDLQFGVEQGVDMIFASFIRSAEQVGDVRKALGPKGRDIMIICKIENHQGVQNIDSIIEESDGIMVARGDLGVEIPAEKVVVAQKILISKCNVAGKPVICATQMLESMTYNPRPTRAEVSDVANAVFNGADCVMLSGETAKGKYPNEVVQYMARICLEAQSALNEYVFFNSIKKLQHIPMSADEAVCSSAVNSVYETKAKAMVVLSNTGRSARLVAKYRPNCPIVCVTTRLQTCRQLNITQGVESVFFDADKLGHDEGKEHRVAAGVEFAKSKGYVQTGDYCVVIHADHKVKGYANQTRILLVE
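Purified LmPK (0.1 nM) converted ADP (0.1 mM) to ATP with PEP (0.5 mM) in imidazole buffer pH 7.2 with KCl and MgCl2, 1 h at room temperature. ATP was read by Kinase-Glo luminescence; data normalized to uninhibited and no-enzyme controls.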
Pf growth 48h: inhibits P. falciparum growth in the first generation, 48 h; P. falciparum luciferase growth in erythrocytes, 48 h; Potency, µM (titrated, usually from 28.7 µM), most hits filed as inhibitors; 5.9% of 310,000 active; AID 504832
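Luciferase-expressing parasites in RBCs, 2% Hct / 0.1% parasitemia final; RPMI 1640 + 0.5% Albumax; 37 C, 5% CO2, one generation; luminescence read-out, lower signal = inhibition.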
Shiga inhibitor: inhibitors of Shiga toxin in Vero cells; Vero cells, Shiga toxin protein synthesis inhibition reporter; inhibition, % at 38.7 µM; 9.2% of 290,000 active; in the data active = inhibition mostly above about 28%, no sharp cut-off; inactive = mostly below about 43%
Cycloheximide cs: affects cycloheximide protein synthesis inhibition readout, counter-screen; 12% of 300,000 active; max response, %; AID 2314; cell reporter, cycloheximide protein synthesis inhibition counterscreen; in the data active = max response mostly above about 13%, no sharp cut-off; inactive = mostly below about 14%; note: read at 38.3 µM for the half of the compounds with a filed dose
Pf growth 96h: P. falciparum growth inhibition at 96 hour, primary screen for plastid delayed-death inhibitors. P. falciparum luciferase reporter growth, 96 h. Potency, µM (titrated, usually from 28.7 µM), usual class: inhibitors. 6.9% of 320,000 active. AID 504834
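Two parasite generations (96 h, 37 C, 5% CO2) of compound exposure in infected erythrocytes (0.05% parasitemia, 2% hematocrit). Luciferase-reporter P. falciparum; decreased luminescence indicates inhibited growth, aimed at apicoplast-acting delayed death.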
Hits are given with their value; – = inactive; ? = inconclusive; · = not tested or not shown; [ ] = another dose, or the depositor's remark. Unless noted, calls come from the whole dose curve; as a rule, active = well fitted inhibition curve with a large enough effect; inconclusive = small, poorly fitted or top-dose-only effect, or another doubt; inactive = no such curve, though single readings can be large or run the other way.

SMILES | LmPK inh | Pf growth 48h | Shiga inhibitor | Cycloheximide cs | Pf growth 96h
Cc1ccc(NC(=O)CN(C)C(=O)COC(=O)CCS(=O)(=O)c2ccc(C)cc2)cc1 | – | – | – | – | –
O=[N+]([O-])c1ccc(C2=NN(c3ccccc3)C(c3ccco3)C2)cc1 (configuration not stated) | – | ? | 60 | 34 | ?
CCOc1ccc(C(=S)N2CCN(C)CC2)cc1 | – | –[5.75 µM] | – | – | ?
O=C(NCCc1ccccc1F)c1cccc2cccnc12 | – | ? | 82 | 52 | –
CC(NC(=O)CCNS(=O)(=O)c1cccc2nsnc12)c1ccccc1 (configuration not stated) | – | – | – | – | 2.94µM
C=CCOc1ccccc1CN1CCCCCC1 | – | – | – | – | ?
CC1CCCCN1S(=O)(=O)c1ccc(C(=O)Nc2nnc(-c3ccco3)o2)cc1 (configuration not stated) | – | ? | – | – | 4.7µM
O=C(Nc1nccs1)c1cncc(Br)c1 | – | – | 96 | 48 | –
COc1cccc(-c2nnc(Nc3nc4c(F)cccc4s3)o2)c1 | – | – | 81.9 | – | ?
NC(=O)[C@H]1CC2(CC(c3cccc(NC(=O)COc4ccc(Cl)cc4)c3)=NO2)CN1C(=O)c1ccc(Cl)cc1 (some centres not stated) | – | 13µM | – | – | ?
CC(C(=O)NC1CCCC1)N(C(=O)Cn1nnc(-c2ccc(F)cc2)n1)c1ccccc1F (configuration not stated) | – | ? | – | – | ?
COc1cccc(NC(=O)c2ccc3c(c2)N(C)CCS3)c1 | ? | – | 29 | 33 | 7.4µM
Cc1cc(C)c(C#N)c(SCC(=O)Nc2nnc(-c3ccccc3)s2)n1 | – | – | – | – | ·
CCN(CC)S(=O)(=O)c1ccc2c(c1)nc(CCC(=O)OCC(=O)Nc1cc(Cl)cc(Cl)c1)n2C | – | – | – | – | –
COCCN1CCN(C(=O)C2CCC(=O)N(Cc3ccccc3F)C2)CC1 (configuration not stated) | – | – | – | – | ?
O=C(NCC1CCCO1)c1cc2ccccc2o1 (configuration not stated) | – | – | – | 24.2 | –
O=C(NCCCN1CCCC1=O)Nc1ccccc1Cl | – | – | – | – | –
CCN(CC)c1ccc(NC(=O)c2ccccc2)cc1S(=O)(=O)Nc1ccccc1OC | – | 1.47µM | – | – | ?
COc1ccc(C(=O)Nc2cccc3ccccc23)cc1 | – | – | – | 20.8 | ?
CN(C)C(CNc1ncnc2ccccc12)c1c(F)cccc1Cl (configuration not stated) | – | – | – | – | ?
O=C(C1CCCN(S(=O)(=O)c2ccc(Br)cc2)C1)N1CCN(Cc2ccccc2)CC1 (configuration not stated) | – | 6.6µM | – | – | –
O=C(O)/C=C\C(=O)Nc1ccccc1C#Cc1ccc(Br)cc1 | – | – | 89 | 56 | –
O=C(COC(=O)c1ccccc1-n1cnnn1)c1ccc(F)c(F)c1 | · | – | · | · | –
CNNCc1ccc(C(=O)NC(C)C)cc1 | · | – | · | · | ?
O=C(Nc1cccc(NC(=O)c2cccc(F)c2)n1)c1cccc(F)c1 | – | – | 70.0 | 23.3 | ?
SMILES | LmPK inh | Pf growth 48h | Shiga inhibitor | Cycloheximide cs | Pf growth 96h
C/C(=N\O)c1cccc(Br)c1 | – | ? | – | – | –
CC(C)(C)c1ccc(C(=O)NCCCNC(=O)c2ccco2)cc1 | – | ? | – | – | –
Cc1cc(N)c(-n2cc3c(=O)n(C)c(=O)n(C)c3c2)cc1C | ? | ? | – | 39.9 | ·
Cc1cc2c(s1)c1cnn(Cc3cccc(Cn4ncc5c6sc(C)cc6n(C)c5c4=O)c3F)c(=O)c1n2C | · | · | – | – | ·
CC(C(=O)c1ccc(-c2ccccc2)cc1)[n+]1cccc(C(N)=O)c1 (configuration not stated) | – | – | – | – | 9.3µM
O=C(O)c1ccc2c(c1)C(=O)N(c1cccc(-c3nc4ccccc4s3)c1)C2=O | – | – | 61 | 49 | ?
COc1ccc(N=C2SCC(=O)N2CCc2ccc(OC)c(OC)c2)cc1 | – | ? | – | – | ?
CCCCNC(=O)c1ccc(NC(C)=O)c(Cl)c1 | – | – | – | – | ?
NCCCC[C@@H](C(=O)N1CCNCC1)n1cc([C@@H](N)CC(N)=O)nn1 | · | – | · | · | –
COc1ccc(NC(=O)C2CCN(S(=O)(=O)c3cn(C)nc3C)CC2)cc1 | – | – | – | – | ?
O=C(CCCCCNc1nc(=S)[nH]c2ccccc12)NCCC1=CCCCC1 | – | ? | – | – | –
O=C(NCc1ccccc1)c1cnsn1 | – | – | – | – | 1.3µM
Cc1ccc(S(=O)(=O)N2CCOCC2)cc1C(=O)Nc1ccccc1N1CCOCC1 | · | – | · | · | –
